# nsP2pro inh – blocks chikungunya virus nsP2 protease peptide cleavage; FRET peptide cleavage, nsP2pro, fluorescence 1 h; actives 1.1% (n = 31,000); AID 1964107; Q8JUX6; Potency, µM (series often up to 24.9 µM), hits mostly inhibitors; further: nearly all actives have a fitted effect of over 60% in size
#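 FRET cleavage of 2.5 uM peptide 2 by 150 nM CHIKV protease domain at pH 8.0 (Tris, Tween 20). Compounds at 7 concentrations (up to 25 uM) preincubated 15 min. Fluorescence read after 1 h at room temperature.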
# CHIKV nsP2 cell – inhibits CHIKV nsP2 protease in cells | shares compounds with nsP2pro inh | cell-based CHIKV nsP2 protease reporter assay | Potency, µM (titrated, usually from 51.1 µM), most hits filed as inhibitors | actives 10% (n = 450) | AID 1964100; further: nearly all actives have a fitted effect of over 70% in size
# NSP2 full ctr – inhibits full-length CHIKV NSP2 enzyme; shares compounds with nsP2pro inh; Full-length CHIKV NSP2 protease enzymatic counterscreen; Potency, µM (titrated, usually from 50.7 µM), most hits filed as inhibitors; actives 39% (n = 410); further: nearly all actives have a fitted effect of over 65% in size
# Furin counter – human furin inhibition, counterscreen for nsP2pro inhibitors; AID 1964102; Potency, µM (top dose mostly 50.6 µM), most hits filed as inhibitors; actives 6% (n = 410); Recombinant human furin enzymatic counterscreen, fluorogenic substrate; shares compounds with nsP2pro inh
# Target sequence (P09958 whole entry, looked up): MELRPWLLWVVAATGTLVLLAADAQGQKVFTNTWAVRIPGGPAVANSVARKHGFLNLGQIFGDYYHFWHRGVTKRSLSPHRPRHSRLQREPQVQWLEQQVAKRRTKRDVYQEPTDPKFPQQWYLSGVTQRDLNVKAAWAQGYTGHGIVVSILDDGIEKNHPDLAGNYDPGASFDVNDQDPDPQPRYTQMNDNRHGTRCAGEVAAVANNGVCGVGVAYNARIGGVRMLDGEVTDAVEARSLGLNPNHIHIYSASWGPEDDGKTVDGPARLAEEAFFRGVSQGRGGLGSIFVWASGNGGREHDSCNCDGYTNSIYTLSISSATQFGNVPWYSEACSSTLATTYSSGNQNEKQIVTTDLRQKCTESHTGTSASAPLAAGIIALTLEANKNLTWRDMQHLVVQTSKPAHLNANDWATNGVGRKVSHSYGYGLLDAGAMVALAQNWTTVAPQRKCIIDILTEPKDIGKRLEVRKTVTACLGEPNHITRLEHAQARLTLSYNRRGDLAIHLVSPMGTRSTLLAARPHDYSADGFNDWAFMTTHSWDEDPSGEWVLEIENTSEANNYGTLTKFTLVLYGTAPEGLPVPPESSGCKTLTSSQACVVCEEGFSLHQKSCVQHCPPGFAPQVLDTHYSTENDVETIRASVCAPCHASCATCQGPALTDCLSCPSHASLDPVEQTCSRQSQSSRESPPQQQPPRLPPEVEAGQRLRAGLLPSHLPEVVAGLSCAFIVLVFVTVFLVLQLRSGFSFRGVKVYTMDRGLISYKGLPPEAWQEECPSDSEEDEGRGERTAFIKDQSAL
# NS23 peptide cs – selectivity test for CHIKV nsP2 protease inhibitors: endogenous NS2/3 peptide; Purified CHIKV nsP2 protease, endogenous NS2/3 peptide cleavage; Potency, µM (titrated, usually from 51 µM), most hits filed as inhibitors; actives 34% (n = 410); shares compounds with nsP2pro inh; further: nearly all actives have a fitted effect of over 55% in size
# Papain cs – selectivity counter-screen for CHIKV nsP2 protease inhibitors: papain; shares compounds with nsP2pro inh; purified papain protease activity, enzymatic inhibition; Potency, µM (series often up to 51 µM), hits mostly inhibitors; actives 5% (n = 410); AID 1964104
# nsP2pro confirm – CHIKV nsP2 protease inhibition, confirmatory qHTS. actives 43% (n = 410). shares compounds with nsP2pro inh. CHIKV nsP2 protease enzymatic activity, qHTS. Potency, µM (titrated, usually from 25.5 µM), usual class: inhibitors. AID 1964105; further: nearly all actives have a fitted effect of over 75% in size
# HCV NS3 counter – HCV NS3/4A protease inhibition, counterscreen; HCV NS3/4A protease biochemical counterscreen; shares compounds with nsP2pro inh; Potency, µM (top dose mostly 50.9 µM), hits mostly inhibitors; AID 1964106; actives 20% (n = 410); further: nearly all actives have a fitted effect of over 55% in size
# A number is an active result; 0 = inactive; ? = inconclusive; - = not tested or not shown; ! = not confirmed by another sample; [ ] = dose if it differs, or a comment. This is one part of a sample in which hits are shown more often than they occur. The call rests on the fitted dose curve.
SMILES,nsP2pro inh,others
Oc1ccc(C(O)CNCCCCCCNCC(O)c2ccc(O)c(O)c2)cc1O (centres undefined),?,CHIKV nsP2 cell=0;NSP2 full ctr=?;Furin counter=26µM;NS23 peptide cs=0;Papain cs=0;nsP2pro confirm=0;HCV NS3 counter=0
CCS(=O)(=O)N1CCN(c2ccc(Nc3ncc(C(N)=O)c(NC4CC4)n3)cc2)CC1,0,
CSc1ccc(-c2nc3c([nH]2)CC(C)(C)CNC3=O)cc1,0,
CC1=CC(=O)c2ccccc2C1=O,?,CHIKV nsP2 cell=0;NSP2 full ctr=0;Furin counter=0;NS23 peptide cs=?;Papain cs=0;nsP2pro confirm=0;HCV NS3 counter=0
Cn1nnnc1Sc1ncnc2scc(-c3cccc(C#N)c3)c12,0,
C=C1C2(C)CC3C(C)(O)C4=CC(=O)OC(C)(C)C4=CCC3(C)C13C(=O)OC(C)C3(O)C2=O (centres undefined),0,
CC(=O)O[C@@H]1[C@@H](CO)O[C@@](CO)(O[C@H]2O[C@H](COC(=O)/C=C/c3ccccc3)[C@@H](O)[C@H](O)[C@H]2O)[C@H]1O,0,
Cn1c(CCCC(=O)O)nc2cc(N(CCCl)CCCl)ccc21,9.9µM,CHIKV nsP2 cell=0;NSP2 full ctr=16µM;Furin counter=0;NS23 peptide cs=?;Papain cs=0;nsP2pro confirm=8µM;HCV NS3 counter=?
COc1ccccc1NC(=O)C1=C(C)Nc2nc(-c3ccco3)nn2C1c1ccccc1F (centres undefined),?,CHIKV nsP2 cell=0
O=C(CCc1nnn2c1CN(C(=O)NCc1ccccc1)CC2)N1CCCC1,0,
COc1ccc(N2CCOC3CCN(Cc4ccc(C(C)C)cc4)CC3C2=O)cc1 (centres undefined),0,
CO/N=C(/C(=O)N[C@@H]1C(=O)N2C(C(=O)O)=C(CSC(=O)c3ccco3)CS[C@H]12)c1csc(N)n1,11.1µM!,CHIKV nsP2 cell=0;NSP2 full ctr=0;Furin counter=0;NS23 peptide cs=0;Papain cs=?;nsP2pro confirm=0;HCV NS3 counter=0
CCCCn1c(-c2ccccc2)nc(-c2ccccc2)c1CN(Cc1ccc2c(c1)OCO2)Cc1ccc2c(c1)OCO2,0,
O=C(O)c1ccccc1Nc1cc(Cl)ccc1C(=O)O,0,
Cc1nn(-c2ccc(C(C)(C)C)cc2)c(C)c1[C@@H]1C=C[C@@H](NC(=O)NC(C)C)C1,0,
Cc1ccc(SCC(=O)Nc2cccc(-c3nc4cc(Cl)ccc4o3)c2C)cc1,0,
COC(=O)c1c(NC(=O)CCCOc2ccc(C(C)(C)C)cc2)sc2c1CCC(C)C2 (centres undefined),0,
CCNC(=O)NC1(CCOC)CCN(C(=O)c2ccoc2)CC1,0,
COc1cccc(C(=O)CCN[C@@H](C)[C@H](O)c2ccccc2)c1,1.6µM,CHIKV nsP2 cell=0;NSP2 full ctr=5.8µM;Furin counter=0;NS23 peptide cs=10µM;Papain cs=0;nsP2pro confirm=1.3µM;HCV NS3 counter=0
Cc1cc2ncc(C(=O)N3CCOCC3)cn2n1,0,
COc1ccc(C(=O)Nc2ccc(-c3nc4ccccc4[nH]3)cc2)cc1C(F)(F)F,0,
CC(C)(C)OC(=O)N1CCN(c2ccc(NCc3ncc(-c4ccc(C#N)cc4)o3)cc2)CC1,0,
CC(C)(O)C1CC(=O)C2(C)C(CCC3(C)C(c4ccoc4)OC(=O)C4OC432)C12CCC(=O)OC2 (centres undefined),0.858µM,CHIKV nsP2 cell=0;NSP2 full ctr=?;Furin counter=0;NS23 peptide cs=0;Papain cs=0;nsP2pro confirm=?;HCV NS3 counter=?
COc1ccc(CC(=O)N2CCC(c3n[nH]c(=O)n3Cc3ccc(F)cc3)CC2)cc1,0,
c1cncc(-c2ccc(CNc3nc(N4CCCC4)nc4ccccc34)cc2)c1,0,
SMILES,nsP2pro inh,others
Cc1[nH]cnc1CN1CCc2c(c3ccccc3n2C)C1=O,0,
COc1cc(C#N)ccc1S(=O)(=O)Nc1ccc2c(c1)cc(C)c(=O)n2C,0,
COc1ccc(NS(=O)(=O)c2ccc(N)cc2)nn1,0,
O=C(Nc1ccc(N2CCC(c3ccccc3)C2)c(C(=O)O)c1)c1ccc(Cl)cc1 (centres undefined),3.55µM,CHIKV nsP2 cell=0;NSP2 full ctr=3.66µM;Furin counter=?;NS23 peptide cs=11.6µM;Papain cs=0;nsP2pro confirm=7.11µM;HCV NS3 counter=3.66µM
Cc1sc2c(c1C)c(=O)n(Cc1ccccc1)c(=O)n2Cc1ccc(F)cc1,0,
C=C1CC23CCC4[C@@](C)(CCC[C@@]4(C)C(=O)O)C2CCC1C3 (some centres undefined),0,
O=C(c1ccoc1)N1CCC(Nc2cccn3ncnc23)CC1,0,
N#Cc1c(-c2cccc(Cl)c2)no[n+]1[O-],0,
O=C(Cn1nc(-c2ccc(F)cc2)ccc1=O)NCCc1ccccc1,0,
COC(c1ccccc1)(c1ccccc1)[C@H](Oc1nc(C)cc(C)n1)C(=O)O,0,
CC(C)(C)OC(=O)N1CCC(c2ccc(NCc3ccc(-c4ccc(C#N)cc4)o3)cc2)CC1,0,
C=CCc1cc(-c2c(-c3ccccc3)ncn2CCOCCO)cc(OC)c1O,0,
Cc1nc(CNc2ncnc3ccc(-c4ccoc4C)cc23)cs1,0,
COc1ccc2c(c1)[nH]c1c(C)nccc12,0,
CC(=O)NCC(=O)N1[C@@H]2CC[C@H]1c1ccc(Nc3ncc(C(F)(F)F)c(NC4CCC4)n3)cc12,-,CHIKV nsP2 cell=0;NSP2 full ctr=?;Furin counter=0;NS23 peptide cs=0;Papain cs=?;nsP2pro confirm=?;HCV NS3 counter=0
C=CC(C)(C)c1[nH]c2c(CC=C(C)C)cc(CC=C(C)C)cc2c1C[C@@H]1NC(=O)[C@H](C)NC1=O,0,
Cc1ccc(NS(=O)(=O)c2cc3c(cc2NC(C)CO)NC(=O)CC3)cc1C (centres undefined),0,
CCCCC(CC)COc1ccc(-c2nc(-c3ccc(OC)cc3)nc(-c3ccc(OCC(CC)CCCC)cc3O)n2)c(O)c1 (centres undefined),0[2.68 µM],
Cc1ccc(-n2c(=O)ccc(=O)n2CC(=O)NCCc2ccccc2)cc1,0,
O=C(Cn1cc(CN(Cc2ccccc2)Cc2ccccc2)nn1)Nc1cc(C(F)(F)F)ccc1Cl,0,
CC(=O)O[C@@H]1CC2C(C)(C)C(=O)C=C[C@]2(C)C2CC[C@@]3(C)[C@H](c4ccoc4)OC(=O)[C@H]4O[C@]43[C@@]21C (some centres undefined),?,CHIKV nsP2 cell=0;NSP2 full ctr=?;Furin counter=0;NS23 peptide cs=0;Papain cs=?;nsP2pro confirm=?;HCV NS3 counter=0
CC(=O)OC/C(=C/C(=O)O)CC[C@@H]1C(C=O)=CC[C@@H]2C(C)(C)CCC[C@@]12C,0,
Cc1cccc(N2CCN(C(=O)c3ccc(NC(=O)c4nsc5ccccc45)cc3)CC2C)c1 (centres undefined),0,
C=C1C2CCC3C(CCC4[C@@]3(C)CCC[C@@]4(C)C(=O)O)(C2)[C@@H]1OC(=O)/C(C)=C\C (some centres undefined),1.36µM,CHIKV nsP2 cell=0;NSP2 full ctr=0;Furin counter=0;NS23 peptide cs=0;Papain cs=0;nsP2pro confirm=0;HCV NS3 counter=0
CC(C)n1nc(C#Cc2ccccc2)c2c(N)ncnc21,4.42µM,CHIKV nsP2 cell=0;NSP2 full ctr=?;Furin counter=?;NS23 peptide cs=?;Papain cs=0;nsP2pro confirm=7.98µM;HCV NS3 counter=?
Cn1nnnc1Sc1ncnc2scc(-c3cccc(N)c3)c12,1.8µM,CHIKV nsP2 cell=21µM;NSP2 full ctr=0;Furin counter=0;NS23 peptide cs=0;Papain cs=0;nsP2pro confirm=0;HCV NS3 counter=0

# Screens (PubChem)
